Experimental data taken from PubChem BioAssay.
For some assays here: Results with a measured potency or affinity are listed apart. The source made the active and inactive calls. Unless noted, no rule for the calls is given here.

Tests used:
[1] = antimalarial activity against Dd2 strain (AID 2302;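 active = growth inhibition above 50% at the single 2 µM test dose, taken to imply half-maximal potency below 2 µM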;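 also: 0% = DMSO untreated growth and 100% = chloroquine plus artemisinin killed control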); conditions: P. falciparum Dd2 in RBCs, LDH growth readout, 72 h; at 2 µM; active compounds read high
[2] = HepG2 cytotoxicity, primary screen, cytotoxicity control for P. falciparum antimalarial project, cell-based, ATP luminescence (AID 2303;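 active = inhibition above 50%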;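 also: 0% = DMSO wells and 100% = digitonin-killed cells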); conditions: HepG2 viability, 24-48 h, at 10 µM, active compounds read high
[3] = target: L-lactate dehydrogenase (Plasmodium falciparum (isolate CDC / Honduras)) (UniProt Q27743); assay: PfLDH activity inhibition – cell lysate, 3D7 strain, counter-screen for P. falciparum growth inhibition project (AID 2304);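 also: 0% = vehicle and 100% = reference inhibitor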; conditions: P. falciparum 3D7 crude extract, LDH APAD/NBT absorbance; at 2 µM; active compounds read high
[4] = inhibition of 3D7 malaria parasite growth – strain 3D7 (AID 2306);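 also: 0% = DMSO wells and 100% = chloroquine plus artemisinin control wells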; conditions: P. falciparum 3D7 erythrocytic growth, LDH absorbance, 72 h; at 2 µM; active compounds read high
[5] = target: Calcium-dependent protein kinase 1 (Plasmodium falciparum (isolate 3D7)) (UniProt P62344); assay: PfCDPK1 kinase inhibitors, biochemical, TCAMS library (AID 1159585; cut-off not given, nearly all actives have IC50 up to about 0.98 µM;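 also: inhibitors leave more ATP so luminescence rises with inhibition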); conditions: recombinant PfCDPK1, Kinase-Glo ATP depletion luminescence
[6] = target: Plasmodium falciparum protein kinase 6 (PK6, PF3D7_1337100) (UniProt Q8IDW1); assay: PfPK6 kinase inhibitors, biochemical, TCAMS library (AID 1159586); conditions: recombinant PfPK6, Kinase-Glo ATP depletion luminescence
[7] = target: Protein kinase 7 (PK7), Plasmodium falciparum 3D7 (PF3D7_0213400) (UniProt Q7YTF7); assay: inhibition of Plasmodium PK7 catalytic activity – biochemical, TCAMS antimalarial set, Kinase-Glo luminescence (AID 1159587); conditions: recombinant PfPK7, Kinase-Glo ATP depletion luminescence
[8] = target: Calcium-dependent protein kinase 4 (Plasmodium falciparum (isolate 3D7)) (UniProt Q8IBS5); assay: PfCDPK4 kinase inhibitors, biochemical, TCAMS library (AID 1159588; cut-off not given, nearly all actives have IC50 up to about 0.91 µM); conditions: recombinant PfCDPK4, Kinase-Glo ATP depletion luminescence
Sequence of Calcium-dependent protein kinase 4 (Plasmodium falciparum (isolate 3D7)) (Q8IBS5 whole entry, looked up): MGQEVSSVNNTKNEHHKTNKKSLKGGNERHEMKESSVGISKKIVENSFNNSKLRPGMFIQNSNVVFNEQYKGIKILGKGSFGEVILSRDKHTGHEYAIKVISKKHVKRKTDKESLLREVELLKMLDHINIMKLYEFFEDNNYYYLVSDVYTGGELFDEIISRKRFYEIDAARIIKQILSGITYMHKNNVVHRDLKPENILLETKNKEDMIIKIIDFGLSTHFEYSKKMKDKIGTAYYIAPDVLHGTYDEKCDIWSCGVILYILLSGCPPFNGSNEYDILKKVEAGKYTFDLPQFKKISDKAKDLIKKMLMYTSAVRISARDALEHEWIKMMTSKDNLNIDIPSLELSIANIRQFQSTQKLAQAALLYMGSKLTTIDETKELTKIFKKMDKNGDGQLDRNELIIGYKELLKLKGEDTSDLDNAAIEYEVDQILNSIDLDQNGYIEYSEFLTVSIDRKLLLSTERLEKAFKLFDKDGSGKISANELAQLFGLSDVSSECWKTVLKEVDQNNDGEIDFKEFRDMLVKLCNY

Sequence of Calcium-dependent protein kinase 1 (Plasmodium falciparum (isolate 3D7)) (P62344 whole entry, looked up): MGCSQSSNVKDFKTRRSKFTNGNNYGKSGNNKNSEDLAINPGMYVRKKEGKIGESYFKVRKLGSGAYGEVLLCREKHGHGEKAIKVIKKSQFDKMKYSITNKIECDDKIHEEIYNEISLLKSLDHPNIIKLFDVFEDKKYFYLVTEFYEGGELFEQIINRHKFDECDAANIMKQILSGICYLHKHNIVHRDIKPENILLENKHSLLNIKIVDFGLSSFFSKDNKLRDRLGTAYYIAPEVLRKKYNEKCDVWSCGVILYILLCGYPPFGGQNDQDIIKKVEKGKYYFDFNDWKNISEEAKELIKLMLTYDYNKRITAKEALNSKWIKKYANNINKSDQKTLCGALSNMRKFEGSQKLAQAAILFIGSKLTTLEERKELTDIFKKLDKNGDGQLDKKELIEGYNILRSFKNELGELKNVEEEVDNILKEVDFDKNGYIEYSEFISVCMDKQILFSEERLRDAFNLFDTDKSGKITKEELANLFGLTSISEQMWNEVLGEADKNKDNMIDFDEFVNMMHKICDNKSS
Sequence of Protein kinase 7 (PK7), Plasmodium falciparum 3D7 (PF3D7_0213400) (Q7YTF7 1-343): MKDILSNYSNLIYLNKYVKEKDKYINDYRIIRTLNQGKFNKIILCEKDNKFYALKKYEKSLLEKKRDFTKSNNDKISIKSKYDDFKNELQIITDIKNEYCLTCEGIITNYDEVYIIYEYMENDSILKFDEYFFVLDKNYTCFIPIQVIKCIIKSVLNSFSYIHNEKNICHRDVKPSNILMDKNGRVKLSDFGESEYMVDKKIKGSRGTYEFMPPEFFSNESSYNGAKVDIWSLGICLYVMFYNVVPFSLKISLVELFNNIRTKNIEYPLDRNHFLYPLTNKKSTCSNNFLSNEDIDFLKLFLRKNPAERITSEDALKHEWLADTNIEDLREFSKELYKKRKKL
Sequence of Plasmodium falciparum protein kinase 6 (PK6, PF3D7_1337100) (Q8IDW1 1-305): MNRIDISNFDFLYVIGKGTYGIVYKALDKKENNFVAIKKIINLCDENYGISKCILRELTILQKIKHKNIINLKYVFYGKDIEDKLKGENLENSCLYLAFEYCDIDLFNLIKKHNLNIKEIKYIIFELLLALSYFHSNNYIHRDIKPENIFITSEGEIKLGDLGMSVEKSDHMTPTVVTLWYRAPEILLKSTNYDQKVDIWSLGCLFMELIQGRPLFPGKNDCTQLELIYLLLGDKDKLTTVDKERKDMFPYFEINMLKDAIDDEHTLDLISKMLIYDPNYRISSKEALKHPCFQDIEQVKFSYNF
Sequence of L-lactate dehydrogenase (Plasmodium falciparum (isolate CDC / Honduras)) (Q27743 whole entry, looked up): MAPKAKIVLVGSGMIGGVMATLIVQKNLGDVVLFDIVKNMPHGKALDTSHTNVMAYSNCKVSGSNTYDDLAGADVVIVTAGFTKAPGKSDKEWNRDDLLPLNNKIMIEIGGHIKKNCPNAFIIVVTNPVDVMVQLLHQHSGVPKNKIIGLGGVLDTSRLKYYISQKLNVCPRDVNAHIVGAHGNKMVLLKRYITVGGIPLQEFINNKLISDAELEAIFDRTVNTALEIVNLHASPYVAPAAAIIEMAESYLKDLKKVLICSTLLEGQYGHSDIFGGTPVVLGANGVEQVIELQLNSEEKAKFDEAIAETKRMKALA

CN1CCC(NCc2ccc(-c3ccc(S(=O)(=O)NCc4ccccc4)cc3)cc2)CC1
active: growth inhibition [1] 51% | growth inhibition [4] 99%
inactive: inhibition [2] 40% | inhibition [3] 2% | outcome [5] | outcome [6] | outcome [7] | outcome [8]

COc1ccc2nccc([C@@H](O)CN3CCC(NCc4ccc5cccc(O)c5n4)CC3)c2n1
active: growth inhibition [4] 94%
inactive: growth inhibition [1] 13% | inhibition [2] 8% | inhibition [3] 2% | outcome [5] | outcome [6] | outcome [7] | outcome [8]

COc1ccc2nccc([C@@H](O)CN3CCC(NC(=O)Cc4cc5ccccc5s4)CC3)c2c1
inactive: growth inhibition [1] 42% | inhibition [2] 16% | inhibition [3] 7% | outcome [5] | outcome [6] | outcome [7] | outcome [8]
active: growth inhibition [4] 92%

COc1ccccc1Cc1nc2ccccc2nc1SCC(=O)Nc1cccc(C(F)(F)F)c1
inactive: inhibition [2] 8% | inhibition [3] 0% | outcome [5] | outcome [6] | outcome [7] | outcome [8]
active: growth inhibition [1] 91% | growth inhibition [4] 97%

COc1ccc(C2(CNCC(O)c3cccc([N+](=O)[O-])c3)CCCCC2)cc1OC (stereo not given)
inactive: inhibition [2] -2% | inhibition [3] 3% | outcome [5] | outcome [6] | outcome [7] | outcome [8]
active: growth inhibition [1] 85% | growth inhibition [4] 95%

O=C(/C=C/c1ccc(Br)cc1)NCCCCCN1CCC(c2c[nH]c3ccccc23)CC1
active: inhibition [2] 73% | growth inhibition [4] 99%
inactive: growth inhibition [1] 19% | inhibition [3] -2% | outcome [5] | outcome [6] | outcome [7] | outcome [8]

CCC(C)OC(=O)C1=C(C)NC2=C(C(=O)CC(c3ccc(OC)c(OC)c3)C2)C1c1ccc(O)cc1 (stereo not given)
inactive: inhibition [2] 3% | inhibition [3] 6% | outcome [5] | outcome [6] | outcome [7] | outcome [8]
active: growth inhibition [1] 97% | growth inhibition [4] 101%

COc1ccc(Nc2nccc(NCC(O)c3ccc(C(F)(F)F)cc3)n2)cc1 (stereo not given)
inactive: inhibition [2] 6% | inhibition [3] -1% | outcome [5] | outcome [6] | outcome [7] | outcome [8]
active: growth inhibition [1] 54% | growth inhibition [4] 98%

Oc1ccc(CN2CCC(NCc3cccc4ccccc34)CC2)cc1
active: growth inhibition [4] 97%
inactive: growth inhibition [1] 8% | inhibition [2] 8% | inhibition [3] -3% | outcome [5] | outcome [6] | outcome [7] | outcome [8]

CCOC(=O)c1[nH]c2cc(Cl)cc(Cl)c2c1/C=C/C(=O)Nc1ccc(-c2cnc(NC(C)=O)[nH]2)cc1
active: growth inhibition [1] 65% | growth inhibition [4] 100%
inactive: inhibition [2] 45% | inhibition [3] -3% | outcome [5] | outcome [6] | outcome [7] | outcome [8]

O=C(Cc1cnc[nH]1)Nc1cccc(-c2ccc(-c3nc4ccc(F)cc4[nH]3)cc2)c1
inactive: inhibition [2] 4% | inhibition [3] -7% | outcome [5] | outcome [6] | outcome [7] | outcome [8]
active: growth inhibition [1] 84% | growth inhibition [4] 100%

CCc1nonc1NC(=O)c1oc2c(C)c(C)ccc2c1C
active: growth inhibition [1] 64% | growth inhibition [4] 89%
inactive: inhibition [2] 1% | inhibition [3] -3% | outcome [5] | outcome [6] | outcome [7] | outcome [8]

COc1cccc2c(NN=Cc3ccccc3[N+](=O)[O-])ccnc12
inactive: growth inhibition [1] 43% | inhibition [2] 8% | inhibition [3] -3% | outcome [5] | outcome [6] | outcome [7] | outcome [8]
active: growth inhibition [4] 99%

COCCN1CCN(Cc2ccc(-c3ccc(-c4nc5ccc(F)cc5[nH]4)cc3)cc2)CC1
active: growth inhibition [1] 99% | growth inhibition [4] 101%
inactive: inhibition [2] 25% | inhibition [3] -2% | outcome [5] | outcome [6] | outcome [7] | outcome [8]

Fc1cccc(-c2ccc3c(c2)CC(NCc2c[nH]c4cnccc24)C3)c1 (stereo not given)
inactive: inhibition [2] 24% | inhibition [3] -1% | outcome [5] | outcome [6] | outcome [7] | outcome [8]
active: growth inhibition [1] 68% | growth inhibition [4] 100%

O=C(Nc1cccc(CN2CCN(C(=O)c3ccccc3)CC2)c1)c1ccco1
inactive: growth inhibition [1] 42% | inhibition [2] 6% | inhibition [3] -2% | outcome [5] | outcome [6] | outcome [7] | outcome [8]
active: growth inhibition [4] 95%

CN1CCN(c2ccnc3ccc(NC(=O)Nc4ccc(Br)cc4)cc23)CC1
active: growth inhibition [1] 99% | growth inhibition [4] 101%
inactive: inhibition [2] 12% | inhibition [3] -5% | outcome [5] | outcome [6] | outcome [7] | outcome [8]

COc1ccc2nccc([C@@H](O)CNCCCN(C)CCOc3cc(F)cc(F)c3)c2c1
active: growth inhibition [1] 58% | growth inhibition [4] 99%
inactive: inhibition [2] 11% | inhibition [3] -1% | outcome [5] | outcome [6] | outcome [7] | outcome [8]

O=C(Nc1cccc(N2CCC(NCCCc3ccncc3)CC2)c1)c1cccc(C(F)(F)F)c1
inactive: inhibition [2] 11% | inhibition [3] 4% | outcome [5] | outcome [6] | outcome [7] | outcome [8]
active: growth inhibition [1] 50% | growth inhibition [4] 96%

N#Cc1c(N2CCCCCC2)nc(N)c2c(N)nc3c(c12)CC(=O)N3c1ccc(F)cc1
active: growth inhibition [1] 91% | growth inhibition [4] 97%
inactive: inhibition [2] -7% | inhibition [3] -1% | outcome [5] | outcome [6] | outcome [7] | outcome [8]

Cc1ncccc1C(=O)Nc1cccc(-c2cccc(-c3nc4ccc(C(F)(F)F)cc4[nH]3)c2)c1
inactive: growth inhibition [1] 30% | inhibition [2] 34% | inhibition [3] 1% | outcome [5] | outcome [6] | outcome [7] | outcome [8]
active: growth inhibition [4] 96%

N[C@@H](Cc1ccc(O)cc1)C(=O)NC(c1ccccc1)c1c(O)ccc2ccccc12 (stereo not given in full)
inactive: inhibition [2] 6% | inhibition [3] 2% | outcome [5] | outcome [6] | outcome [7] | outcome [8]
active: growth inhibition [1] 95% | growth inhibition [4] 95%

CCCc1cc(N2CCC(N3CCCC3)CC2)nc(Nc2ccc(Cl)cc2)n1
inactive: growth inhibition [1] 9% | inhibition [2] 29% | inhibition [3] -2% | outcome [5] | outcome [6] | outcome [7] | outcome [8]
active: growth inhibition [4] 96%

CN(C(=O)C1(c2ccc(Cl)cc2)CC1)C1CCN(CCCCCNC(=O)/C=C/c2ccc(Cl)c(Cl)c2)CC1
active: inhibition [2] 91% | growth inhibition [4] 88%
inactive: growth inhibition [1] 0% | inhibition [3] -2% | outcome [5] | outcome [6] | outcome [7] | outcome [8]

COc1ccc2ncc(F)c(CCN3CCC4(CC3)COC(c3cc5c(cn3)OCCO5)=N4)c2n1
inactive: inhibition [3] 5% | outcome [5] | outcome [6] | outcome [7] | outcome [8]
active: growth inhibition [1] 83% | inhibition [2] 79% | growth inhibition [4] 89%

O=C(c1cc(C(=O)Nc2ccccc2F)c(=O)n(-c2ccccc2F)c1)c1cc(Cl)ccc1O
active: growth inhibition [1] 80% | growth inhibition [4] 98%
inactive: inhibition [2] 2% | inhibition [3] 5% | outcome [5] | outcome [6] | outcome [7] | outcome [8]

O=C(Nc1ccc(Oc2ccccc2)cc1)N[C@@H](Cc1ccc(O)cc1)C(=O)NC1CCN(Cc2ccc(O)c([N+](=O)[O-])c2)C1 (stereo not given in full)
active: growth inhibition [4] 101%
inactive: growth inhibition [1] -3% | inhibition [2] -3% | inhibition [3] 2% | outcome [5] | outcome [6] | outcome [7] | outcome [8]

CN1CCN(CC2(Nc3nccc(NCc4ccc(Cl)cc4Cl)n3)CCCCC2)CC1
inactive: inhibition [3] 0% | outcome [5] | outcome [6] | outcome [7] | outcome [8]
active: growth inhibition [1] 58% | inhibition [2] 98% | growth inhibition [4] 98%

Nc1nccc2ccc(-c3ccc4ncccc4c3)cc12
active: growth inhibition [1] 100% | inhibition [2] 97% | growth inhibition [4] 100%
inactive: inhibition [3] -7% | outcome [5] | outcome [6] | outcome [7] | outcome [8]

Cc1cc(NCc2ccccc2)nc(NCc2ccccc2)n1
inactive: growth inhibition [1] 18% | inhibition [2] 21% | inhibition [3] 5% | outcome [5] | outcome [6] | outcome [7] | outcome [8]
active: growth inhibition [4] 91%

COc1ccc(Nc2ncc3c(-c4cccc(NC(=O)c5ccccc5)c4)c[nH]c3n2)cc1OC
active: growth inhibition [1] 95% | inhibition [2] 54% | growth inhibition [4] 101%
inactive: inhibition [3] -7% | outcome [5] | outcome [6] | outcome [7] | outcome [8]

COc1cc2nc(NCCc3ccccc3)nc(NCCCc3ccccc3)c2cc1OC
active: growth inhibition [1] 101% | growth inhibition [4] 101%
inactive: inhibition [2] 21% | inhibition [3] 2% | outcome [5] | outcome [6] | outcome [7] | outcome [8]

O=C(Nc1cc(F)cc(F)c1)N1CCOC(CCN2CCC3(CCc4ccccc43)CC2)(c2ccc(Cl)c(Cl)c2)C1 (stereo not given)
inactive: inhibition [2] 32% | inhibition [3] 4% | outcome [5] | outcome [6] | outcome [7] | outcome [8]
active: growth inhibition [1] 86% | growth inhibition [4] 100%

CCOC(=O)N1CCN(CCCNc2c3ccccc3nc3ccccc23)CC1
inactive: growth inhibition [1] 20% | inhibition [2] 5% | inhibition [3] 2% | outcome [5] | outcome [6] | outcome [7] | outcome [8]
active: growth inhibition [4] 90%

Cc1cc(N[C@@H](CC(C)C)C(=O)NCc2cccc(F)c2)nc(NCCc2ccc(F)cc2)n1
inactive: growth inhibition [1] 6% | inhibition [2] 0% | inhibition [3] -2% | outcome [5] | outcome [6] | outcome [7] | outcome [8]
active: growth inhibition [4] 90%

COc1ccc2nccc([C@@H](O)CN3CCC(NCC(O)Cc4ccccc4)CC3)c2c1 (stereo not given in full)
active: growth inhibition [4] 98%
inactive: growth inhibition [1] 6% | inhibition [2] 5% | inhibition [3] -3% | outcome [5] | outcome [6] | outcome [7] | outcome [8]

NC(=O)N1CCN(Cc2ccc(Br)cc2)CC1
inactive: growth inhibition [1] 0% | inhibition [3] -5% | outcome [5] | outcome [6] | outcome [7] | outcome [8]
active: inhibition [2] 83% | growth inhibition [4] 96%

CN(C)S(=O)(=O)c1ccc(N2C(=O)[C@@H]3[C@H](C2=O)[C@@]2(c4ccccc4)C(=O)[C@]3(c3ccccc3)C(c3ccccc3)=C2c2ccccc2)cc1
active: growth inhibition [1] 63% | growth inhibition [4] 92%
inactive: inhibition [2] -10% | inhibition [3] 3% | outcome [5] | outcome [6] | outcome [7] | outcome [8]

Cc1cc(N)c2cc(NC(=O)c3cccc(C(=O)Nc4ccc5nc(C)cc(N)c5c4)c3)ccc2n1
inactive: inhibition [2] 9% | inhibition [3] 4% | outcome [5] | outcome [6] | outcome [7] | outcome [8]
active: growth inhibition [1] 92% | growth inhibition [4] 94%

CCNC[C@@H](O)[C@H](Cc1ccccc1)NC(=O)c1cc2c3c(c1)c(CC)cn3CCS(=O)(=O)N2C
inactive: inhibition [2] 0% | inhibition [3] -4% | outcome [5] | outcome [6] | outcome [7] | outcome [8]
active: growth inhibition [1] 65% | growth inhibition [4] 99%
